Among the data in PubChem BioAssay (NCI) are growth values, retold here.

About 83,000 compounds went through this panel and 20% of them were active in at least one assay; those are over-represented in the sample as a whole.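 How to read the values: 0–100, growth inhibition (40 = 60% inhibited); 0, no net growth; -100 to 0, cell death (-40 = 40% of starting cells died; -100 = all dead).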 Values without a mark were called inactive. The source made the active and inactive calls. Rule for the calls: active = growth percent below 10; inactive = the rest.

In the experiment the test system is HL-60(TB) leukemia. The experiment in a line: NCI-60 one-dose screen, 48 h (100 = growth as untreated, 0 = no growth, -100 = all killed). The settings on record: 10 µM unless noted.
In the case of `O=C(O)c1ccccc1C(F)(F)F`, the growth was 100%. The same measure for `CC(C)=NNc1ncnc2c1ncn2C1OC(CO)C(O)C1O` (stereo not given): 6.58% (active); for `CCn1cc(C2NC(=O)c3cc(F)ccc3N2)c2cccc(Cl)c21` (stereo not given): -50% (active).

Consider `CCCCCCCCN(CCCCCCCC)CC(O)c1cc(Cl)ccc1OC` (stereo not given), for which the growth is 73.4%.

In the case of `Oc1cccc(CNC2CCCCC2)c1`, the growth is 107%. The same measure for `CC(=O)C[n+]1ccccc1Sc1ccc(Cl)cc1`: 28.4%; for `OCCN1CCOCC1`: 121%; for `C=CCC(OC(C)=O)c1ccc(OC)c(OC)c1` (stereo not given): 116%. The same measure for `S=c1nc2[nH]c3ccccc3c2n[nH]1`: 148%. Take `Cc1nc(-n2[nH]c(=O)ccc2=O)sc1N=Nc1ccccc1`: the growth is 98%. For `COc1cc2c(cc1OC)-c1ccc3cc4c(cc3c1N(CCCn1ccnc1)C2)OCO4`, the growth is 3.45% (active). To `CN1C(=O)C(C(=O)/C=C/c2ccccc2C(=O)O)C(=O)N(C)C1=O` belongs 97.4%; to `COc1ccc(/C(=C2/O[C@@H]([C@H]3COC(C)(C)O3)[C@H]3OC(C)(C)O[C@@H]23)c2cc(OC)c(OC)c(OC)c2)cc1O`, -0.369% (active). `CC(=O)O[C@@H]1CC2C(C)(C)CCCC2(C)C2=C1C(=O)C(C(C)C)=CC2=O` (stereo not given in full): the growth is 1.18% (active).

For the compound `O=C(Nc1ccc(N2CCNCC2)cc1)c1[nH]ncc1Nc1cc(Oc2ccccc2)ncn1`, the growth is -49.6% (active). The same measure for `CC(=O)OCC1SC(OC(C)=O)C(NC(=O)/C=C/CCl)C(OC(C)=O)C1OC(C)=O` (stereo not given): 79.9%; for `O=C1/C(=C(/c2ccccc2)N2CCOCC2)Cc2ccccc21`: 27.5%; for `C=CCSSc1ncnc2c1ncn2C1OC(CO)C(O)C1O` (stereo not given): 21.5%. The same measure for `C=C(C)[C@@H]1CC[C@]2(CN)CC[C@]3(C)[C@H](CC[C@@H]4[C@@](C)(CCCN)[C@H](C(=C)C)CC[C@]43C)[C@@H]12`: 53.3%; for `COc1cc2nc(N3CCC[C@H](NC4=CC(=O)c5ccccc5C4=O)C3)nc(N)c2cc1OC`: -64.6% (active). Take `C/C(Cc1ccccc1)=N\O`: the growth is 13.8%. To `O=Nc1ccccc1N=O` belongs 78.3%; to `O=C1C(=O)c2c(nc3ccc(Br)cn23)-c2ccccc21`, -58.2% (active); to `CCOC(=O)CC1C(COC(=O)NC)OC(n2cnc3c(NC(=O)Nc4ccccc4)ncnc32)C1O[Si](C)(C)C(C)(C)C` (stereo not given), 23.5%. The same measure for `O=C(CN1CCOCC1)Nc1ccc2ncnc(Nc3ccc(Oc4cccc(F)c4)c(Cl)c3)c2c1`: 84.5%. The same measure for `CCCCCCCCCCC1OC(C)CC(C)O1` (stereo not given): 92.9%.

For the compound `Nc1ccc(C2=NN(C(=O)c3cc(-c4ccc(Cl)cc4)nc4ccccc34)C(c3ccccc3)C2)cc1` (stereo not given), the growth is -6.07% (active). To `COc1cc(NC2CCCCC2O)c2nc(-c3ccc(Cl)cc3)ccc2c1` (stereo not given) belongs 81.9%; to `COc1cc(C2=NN(C(C)=O)C(c3ccc(N(C)C)cc3)C2)cc(OC)c1OC` (stereo not given), 89.6%; to `NC(=O)[C@@H]1Cc2ccccc2CN1C(=O)c1ccc2c(c1)Cc1ccccc1-2`, 72.2%.

In the case of `CC(=O)Nc1c(Cl)cc(Cl)c2c1Cc1cc([N+](=O)[O-])ccc1-2`, the growth is 89.8%. To `O=C(O)C(O)C(O)C(=O)O.[NH-]C1CCCCC1[NH-].[Pt+2]` (stereo not given) belongs 104%. The same measure for `CCCCCCCCCCCCCCCC(=O)OC[C@@]1(O)C[C@@]23CC[C@@H]4C(C)(C)CCC[C@@]4(C)[C@@H]2CC[C@H]1C3`: 73.3%.

Take `O=C(/C=C/c1ccccn1)c1ccccc1O`: the growth was 13.1%. To `C/C(=N\Nc1ccc([N+](=O)[O-])cn1)c1ccc(N)cc1` belongs -30.8% (active). To `CC1=CC(=O)OC1C/C=C(\C)CCC1[C@@]2(C)CCC[C@@](C)(C(=O)O)C2CC[C@@]1(C)O` (stereo not given in full) belongs 95.8%. To `Cc1c2c(cc[n+]1Cc1ccccc1)c1ccc(OCc3ccccc3)cc1n2Cc1ccccc1` belongs -54.1% (active).

With `O=S(=O)(c1cc(Cl)ccc1O)c1cc(Cl)ccc1O`, the growth is 74.2%. With `CCC(CCCN1C(=O)c2ccccc2C1=O)Nc1cc(OC)cc2c(C)ccnc12` (stereo not given), the growth was 87.4%. The same measure for `COC(=O)c1nc(-c2ccc(C)cc2)oc1Sc1ccc(C)cc1`: 91.4%.
